697 NFkB inh: inhibitors of the PMA/ionomycin-induced NF-kB reporter in 697 B cells; 697 B-cell NF-kB luciferase reporter, 16 h; inhibition, % at 4 µM; 0.33% of 330,000 active; in the data active = inhibition above about 35%
CSC inhib: blocks cancer stem cells; cancer stem cell-like cells viability, luminescence; inhibition, % at 7.5 µM; 1.1% of 300,000 active; AID 2717; in the data active = inhibition above about 75%; tested in HMLE shEcad cells
Mdm2-MdmX inh: inhibitors of human Mdm2/MdmX interaction. O15151+Q00987. SaOS-2 split-luciferase Mdm2/MdmX complementation, luminescence. inhibition, % at 8 µM. 3% of 330,000 active. AID 485346;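 active = inhibition of at least 50% at 8 µM in the primary screen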
Target sequence (O15151 whole entry, looked up): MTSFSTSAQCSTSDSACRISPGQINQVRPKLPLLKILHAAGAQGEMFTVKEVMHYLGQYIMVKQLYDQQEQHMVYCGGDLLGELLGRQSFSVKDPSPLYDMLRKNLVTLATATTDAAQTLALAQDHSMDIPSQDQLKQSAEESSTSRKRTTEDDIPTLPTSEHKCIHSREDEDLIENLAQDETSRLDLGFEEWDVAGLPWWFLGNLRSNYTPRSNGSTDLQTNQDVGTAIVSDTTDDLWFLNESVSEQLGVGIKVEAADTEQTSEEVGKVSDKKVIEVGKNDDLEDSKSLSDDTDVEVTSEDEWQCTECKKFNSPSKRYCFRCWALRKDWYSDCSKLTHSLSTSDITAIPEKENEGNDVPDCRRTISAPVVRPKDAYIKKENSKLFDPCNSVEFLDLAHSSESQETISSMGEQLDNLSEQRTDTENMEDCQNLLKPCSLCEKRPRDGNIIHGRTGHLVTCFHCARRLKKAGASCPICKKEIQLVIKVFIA
Target sequence (Q00987 whole entry, looked up): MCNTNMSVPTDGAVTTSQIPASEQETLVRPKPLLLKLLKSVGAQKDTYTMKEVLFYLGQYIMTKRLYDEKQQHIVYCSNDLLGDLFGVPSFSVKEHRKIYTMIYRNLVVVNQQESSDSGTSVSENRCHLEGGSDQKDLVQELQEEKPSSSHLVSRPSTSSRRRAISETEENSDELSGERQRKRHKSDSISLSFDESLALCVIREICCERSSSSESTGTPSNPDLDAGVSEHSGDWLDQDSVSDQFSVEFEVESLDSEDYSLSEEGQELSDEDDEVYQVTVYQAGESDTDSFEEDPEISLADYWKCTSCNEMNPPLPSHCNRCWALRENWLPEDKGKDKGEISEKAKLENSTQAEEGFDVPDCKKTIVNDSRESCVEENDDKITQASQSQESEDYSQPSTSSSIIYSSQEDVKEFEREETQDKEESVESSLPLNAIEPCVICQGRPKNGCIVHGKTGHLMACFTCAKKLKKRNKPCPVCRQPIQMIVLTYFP
Jurkat NFkB inh: inhibitors of the PMA/ionomycin-induced NF-kB reporter in Jurkat cells; PMA/ionomycin-induced NF-kB luciferase reporter, luminescence; AID 435003; 0.53% of 330,000 active; inhibition, % at 4 µM; in the data active = inhibition above about 50%
Gli-Sufu antag: blocks Gli-Sufu signaling in a luciferase reporter. Sufu-KO-LIGHT fibroblasts, Gli luciferase reporter luminescence. inhibition, % at 5 µM. 0.74% of 340,000 active;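 active = inhibition above about 55%, limit read from the data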;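 also: 0% = DMSO-treated cells and 100% = wells with medium but no cells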
aSyn UTR inh: MLPCN primary screen, SNCA 5' untranslated region; alpha-synuclein 5'UTR reporter, inhibitor activity; inhibition, % (tested at 7.5 µM); 0.82% of 300,000 active; AID 1813; in the data active = inhibition above about 60%;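 also: H4 neuroglioblastoma cells stably carrying SNCA 5'UTR luciferase fusion; 0% = DMSO wells and 100% = positive control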
Mdm2-MdmX conf: confirmation of human Mdm2/MdmX interaction inhibitors; shares compounds with Mdm2-MdmX inh; 55% of 10,000 active; Mdm2-MdmX binding, luminescent assay; inhibition, % at 8 µM; AID 489028; in the data active = inhibition above about 40%
Full FLuc ctr: inhibits full-length luciferase, flagging false Mdm2/MdmX hits; shares compounds with Mdm2-MdmX inh; SaOS-2 full-length luciferase counterscreen, luminescence; inhibition, % at 8 µM; 77% of 6,200 active; AID 504607;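 active = mean inhibition at 8 µM reaching about 37%, which flags the compound as non-specific, limit read from the data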;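 also: p53-null SaOS-2 cells with luciferase driven by a doxycycline-inducible promoter; compound on cells about two nights before reading with doxycycline added after day one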
* hit, by the source's call; ? = inconclusive; nt = no result shown. The list is not random: actives were taken first. Their share in the collection is about 4.5%.

SMILES | 697 NFkB inh | CSC inhib | Mdm2-MdmX inh | Jurkat NFkB inh | Gli-Sufu antag | aSyn UTR inh | Mdm2-MdmX conf | Full FLuc ctr
CC(/C=N/NC(=O)c1nnn(-c2nonc2N)c1CN1CCCCC1)=C\c1ccccc1 | -25.1 | 11.6 | 18.4 | 6.3 | -1.2 | -4.9 | nt | nt
NC(=S)c1ncc(C(F)(F)F)cc1Cl | 9.8 | -9.2 | 3.7 | -1.1 | 2.1 | 3.3 | nt | nt
O=C(Nc1nc(-c2ccccc2)c(-c2ccccc2)s1)c1ccc(S(=O)(=O)N2CCCC2)cc1 | -16.0 | -3.5 | 59.4* | -1.5 | 4.4 | 0.2 | -3.3 | nt
CCC1CCCCN1S(=O)(=O)c1ccc(NC(=O)c2nc(S(C)(=O)=O)ncc2Cl)cc1 (stereo not drawn) | -90.0 | 114.7* | 97.5* | 29.2 | 1.2 | 51.3 | 100.2* | 0.8
Cc1ccc(-c2cc(-c3ccc4c(c3)OCO4)c(C#N)c(N)n2)o1 | 22.3 | 2.3 | 56.7* | 13.4 | 3.5 | -15.6 | 26.8 | nt
COc1ccc(CNC(=O)CCc2c(C)nc3cc(-c4ccccc4OC)nn3c2C)cc1 | 3.0 | -8.3 | 18.3 | 12.5 | 8.3 | 40.0 | nt | nt
CC(=O)N1C(C(=O)O)CSC1c1ccc(C)cc1 (stereo not drawn) | 11.0 | -9.4 | 5.0 | 17.0 | -5.4 | 14.7 | nt | nt
Cc1cc(C(=O)Nc2ccc(Cl)cc2)n(-c2ccccc2)n1 | -15.3 | -2.4 | -26.7 | -17.9 | 1.6 | -29.3 | nt | nt
Cc1ccc(CNC(=O)C2CC(=O)N(c3ccc(OCC(=O)N4CCCC4)cc3)C2)cc1 (stereo not drawn) | -11.4 | -0.2 | -1.5 | -24.8 | 23.9 | -7.6 | nt | nt
CC(OC(=O)/C=C/c1ccc2ccccc2n1)C(=O)N(C)c1ccccc1 (stereo not drawn) | -40.0 | nt | 64.7* | -4.3 | 3.7 | nt | 35.2 | 56.2*
Cc1ccc(CS(=O)(=O)c2ncc(Cl)c(C(=O)Nc3ccc(OC(F)F)cc3)n2)cc1 | -149.9 | 105.1* | 91.3* | 43.0 | -4.3 | ? | 86.1* | 53.7*
COc1cccc2c1OCC/C2=N\NC(=O)C(C)Oc1ccc([N+](=O)[O-])cc1 (stereo not drawn) | 20.5 | 2.2 | 6.2 | -15.3 | 20.7 | 9.3 | nt | nt
CCN(Cc1ccncc1)Cc1ccc(Br)cc1 | 10.3 | -14.2 | 16.0 | -7.5 | 9.5 | 10.8 | nt | nt
CCNc1nc(NC(C)CC)nc(Oc2ccc(OCC)nn2)n1 (stereo not drawn) | 31.7 | 7.3 | 54.2* | -5.6 | 21.2 | 18.7 | 3.8 | nt
Cc1ccccc1NC(=S)NCc1ccc2[nH]c3c(c2c1)CCCC3 | -1.2 | 22.9 | 65.4* | 7.8 | 4.3 | -10.3 | 32.2 | nt
O=C(Nc1nnc(-c2cccs2)o1)c1cccc(Oc2ccccc2)c1 | 15.9 | 63.1 | 54.9* | 1.2 | 3.4 | nt | 30.6 | nt
CCn1c(=O)oc2cc(NC(=O)CCl)ccc21 | 4.3 | -11.8 | 66.2* | 8.4 | 17.4 | -104.0 | 32.3 | nt
Cc1cccc(C(=O)N[C@H](C(=O)Nc2ccc(C)c(S(=O)(=O)N3CCOCC3)c2)C(C)C)c1 | -7.7 | 20.6 | 45.7 | 18.5 | 2.1 | nt | nt | nt
Cn1c(=O)[nH]c(=O)c2c1nc(NCCCO)n2CCCc1ccccc1 | 10.9 | -14.1 | 21.9 | 19.2 | 30.9 | -3.1 | nt | nt
Cc1cc(F)ccc1S(=O)(=O)Nc1ccccc1C(=O)Nc1ccccc1-c1nc2ccccc2[nH]1 | 11.9 | 79.0* | 96.2* | -13.1 | 13.0 | -33.2 | 91.6* | 51.0*
Nc1ncnc2oc(-c3ccco3)c(-c3ccco3)c12 | -2.0 | nt | 52.4* | 4.4 | -1.8 | 40.3 | 22.6 | nt
O=[N+]([O-])/C=C\c1ccc(N2CCCC2)c(F)c1 | nt | nt | nt | nt | -19.5 | -142.5 | nt | nt
COc1ccc(NC(=O)C2CCCN(S(=O)(=O)c3ccc4c(c3)CCCN4C(C)=O)C2)cc1Cl (stereo not drawn) | 10.6 | -2.3 | 26.4 | 16.1 | 15.2 | -12.3 | nt | nt
CCSCCc1nnc(NC(=O)Nc2cccc(C(F)(F)F)c2)s1 | 1.0 | 27.4 | 94.9* | 21.7 | 3.3 | 25.5 | 95.2* | 49.6*
Cc1ccn2c(=O)nc(SCC(=O)Nc3cccc4ccccc34)nc2c1 | 9.4 | 0.4 | 15.8 | 0.5 | -9.0 | 4.5 | nt | nt

Assay outcomes from PubChem.
